Screening data (PubChem)
An excerpt weighted towards active compounds, which were near 19% of everything screened.
TDP1 cell noCPT: qHTS for Inhibitors of human tyrosyl-DNA phosphodiesterase 1 (TDP1): qHTS in cells in absence of CPT. 15% of 420,000 active. Potency, µM (top dose mostly 46.2 µM), without a hit: at the top dose activity change, negative = growth inhibition, actives largely listed as inhibitors. DT40 Tdp1-/- hTDP1 cells, no CPT, ATP luminescence, 48 h; note: nearly all actives have a fitted effect of over 55% in size
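Chicken DT40 Tdp1-/- cells complemented with human TDP1, screened without camptothecin (DMSO vehicle only), 400 cells/well. Compounds pin-transferred, cells incubated at 37 °C for at least 48 hr. Growth read as ATP-dependent luminescence (CellTiter-Glo, 30 min at RT).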
TDP1 cell CPT: DT40-hTDP1 cell growth loss with CPT. chicken DT40 Tdp1-/-;hTDP1 cells + 20 nM CPT, ATP luminescence, 48 h. AID 686979. 12% of 420,000 active. Potency, µM (titrated, usually from 46.2 µM), for the others: top-dose activity change, negative = growth inhibition, hits mostly inhibitors; note: nearly all actives have a fitted effect of over 55% in size
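Cell growth measured by CellTiter-Glo luminescence after a minimum 48 h, 37 C compound exposure with 20 nM CPT in Tdp1-knockout DT40 cells stably expressing hTDP1, seeded 400/well; qHTS titration format.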
RORg inh: inhibitors of mouse ROR gamma transcriptional activity; P51450; Drosophila S2 Gal4-RORgamma UAS-luciferase reporter, 20 h; Potency, µM (series often up to 53.6 µM), for the others: at the highest dose activity change, negative = inhibition, actives largely listed as inhibitors; 5.4% of 310,000 active; AID 2551; note: nearly all actives have a fitted effect of over 60% in size
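Luciferase reporter read in Schneider cells carrying Gal4-RORγ (mouse) and UAS-Photinus luciferase; cells given compound 1 h before 700 uM copper sulfate induction, then incubated 20 h at ambient temperature.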
TDP1 block: blocks human tyrosyl-DNA phosphodiesterase 1 | Potency, µM (highest dose often 130 µM), without a hit: at the highest dose activity change, negative = inhibition, most hits filed as inhibitors | Q9NUW8 | recombinant TDP1, AlphaScreen DNA substrate cleavage | AID 485290 | 0.28% of 350,000 active; note: nearly all actives have a fitted effect of over 40% in size
Target sequence (Q9NUW8 whole entry, looked up): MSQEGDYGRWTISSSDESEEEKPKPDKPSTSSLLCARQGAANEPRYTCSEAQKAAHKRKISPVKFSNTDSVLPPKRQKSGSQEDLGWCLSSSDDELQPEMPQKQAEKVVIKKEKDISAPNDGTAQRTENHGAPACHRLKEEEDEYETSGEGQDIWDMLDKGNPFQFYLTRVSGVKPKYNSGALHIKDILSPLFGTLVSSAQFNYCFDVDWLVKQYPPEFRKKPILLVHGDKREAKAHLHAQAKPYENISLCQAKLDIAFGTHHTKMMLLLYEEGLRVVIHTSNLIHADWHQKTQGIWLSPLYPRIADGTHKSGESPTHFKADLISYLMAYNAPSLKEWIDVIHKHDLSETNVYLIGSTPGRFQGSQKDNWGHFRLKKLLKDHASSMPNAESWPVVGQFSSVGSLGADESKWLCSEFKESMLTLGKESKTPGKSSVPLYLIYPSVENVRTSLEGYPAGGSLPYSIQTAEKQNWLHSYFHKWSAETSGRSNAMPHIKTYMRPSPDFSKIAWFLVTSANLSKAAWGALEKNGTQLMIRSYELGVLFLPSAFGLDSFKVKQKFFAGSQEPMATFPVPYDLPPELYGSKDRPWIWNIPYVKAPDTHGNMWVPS
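Recombinant E. coli-expressed Tdp1 (1 nM) preincubated with compound 15 min at RT, then 5'-biotin/3'-phosphotyrosine-FITC DNA substrate (15 nM) added for 5 min. AlphaScreen beads (10 ug/ml) added, 10 min RT; tyrosine-FITC cleavage read as signal loss.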
VP16 counter: inhibits Gal4-VP16 luciferase reporter, ROR gamma counter-screen; Potency, µM (top dose mostly 53.6 µM), for inactives: at the highest dose activity, negative = inhibition, hits mostly inhibitors; Drosophila S2 Gal4-VP16 UAS-luciferase, luminescence, 20 h; 3.5% of 310,000 active;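 note: Gal4-VP16 expression switched on by copper sulfate through the metallothionein promoter; nearly all actives have a fitted effect of over 50% in size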
Starred values were filed as active, the others as inactive; ? = inconclusive; . = no result shown; [ ] = dose if it differs, or a comment. Calls come from the whole dose curve; as a rule, active = well fitted curve in the direction sought with a large enough effect; inconclusive = small, poorly fitted or top-dose-only effect, or another doubt; inactive = no such curve, though single readings can be large; an effect the other way counts as inactive or inconclusive. % is set by controls: 0 for no effect and ±100 for the full control effect; potency is the fitted concentration of half-maximal effect.

SMILES	TDP1 cell noCPT	TDP1 cell CPT	RORg inh	TDP1 block	VP16 counter
CC1CC(CCC(=O)NC(=S)Nc2ccc(Cl)cn2)C(=O)O1 (stereo unspecified)	-8%	1%	11µM*	4%	-27%
Nc1c(C(=O)Nc2ccccc2)nnn1-c1ccc2c(c1)OCCO2	?	-8%	10µM*	0%	?
COc1ccccc1N1CCN(C(CNS(=O)(=O)c2ccccc2)c2cccnc2)CC1 (stereo unspecified)	18µM*	23µM*	22%	2%	13%
Cc1ccc2c(c1)sc(C)[n+]2CCCS(=O)(=O)[O-]	-6%	-1%	2%	-2%	4%
Cc1ncc2c(c1CNS(=O)(=O)N(C)C)CCN(C(=O)/C=C/c1ccccc1)C2	-9%	6%[9.04 µM]	.	.	.
OC(COc1ccc(Cl)cc1)CN1C2=NCCCN2c2ccccc21 (stereo unspecified)	21µM*	21µM*	-22%	-4%	-11%
CCN(CC)c1ccc2cc(C#N)c(=O)oc2c1	-4%	2%	-2%	5%	-10%
CCS(=O)(=O)c1ccc2oc(Nc3cc(C)cc(C)c3)nc2c1	?	?	-24%	3%	-6%
COc1ccc(OCCCC(=O)NCCc2nc3ccccc3[nH]2)cc1	-9%	0%	20%	2%	4%
CCOc1ccccc1NC(=O)CCc1c(C)nc2cc(-c3ccccc3)nn2c1C	12µM*	18µM*	.	7%	.
CC(=O)N1CCN(CC(C)(C)NS(=O)(=O)c2ccccc2)CC1	13%	1%	.	1%	.
Cc1cc(C)c2nc(-c3ccccn3)cc(C(=O)Nc3ccc(S(=O)(=O)Nc4onc(C)c4C)cc3)c2c1	?	11%	?	40µM*	-1%
O=C(Cc1c(F)cccc1Cl)Nc1ccc(S(=O)(=O)N2CCCC2)cc1	?	-10%	23%	4%	0%
O=C(NC(c1ccc(F)cc1)c1ccc2ccccc2n1)C1CCN(Cc2cccc(C(F)(F)F)c2)CC1 (stereo unspecified)	5.2µM*	2.9µM*	.	.	.
O=[N+]([O-])c1ccc(Nc2ccc(Cl)cc2)nc1	-14%	-7%	-13%	6%	-11%
Cc1ccc(C2=NN(CC(=O)NCCN(C)C)C(=O)CC2)cc1	-22%	-2%	-2%	.	-13%
COc1cc(C(=O)Nc2nnc(Cc3ccccc3)s2)cc(OC)c1OC	?	-28%	-30%	.	0%
COc1cccc(N=c2oc3ccccc3cc2-c2nc3ccccc3[nH]2)c1	23µM*	23µM*	7.9µM*	4%	?
COc1ccc(C2/C=C\CC(NC(=O)OCC3c4ccccc4-c4ccccc43)CC(=O)N2Cc2ccccc2F)cc1 (stereo unspecified)	?	?	-1%[40.7 µM]	2%[56.1 µM]	-3%[40.7 µM]
COc1ccc(N(C)S(=O)(=O)c2cccc(C(=O)Nc3ccc(N4CCOCC4)cc3)c2)cc1	23µM*	18µM*	.	6%	.
O=C(CN1CCN(Cc2ccccc2Cl)CC1)N/N=C/c1ccccn1	?	?	-31%	5%	6%
CCCCn1c(N)c(N(C(=O)CSc2nnnn2-c2ccc(C)cc2)C2CCCC2)c(=O)[nH]c1=O	1%	4%	.	.	.
Cc1cc(N2CCCCC2)nc2ccc(NC(=O)/C=C/c3ccc(OCCC(C)C)cc3)cc12	18µM*	-110%	.	6%	.
COc1cc(Cl)ccc1OC1(C)CCN(Cc2ccc3ccccc3c2)C1 (stereo unspecified)	23µM*	?	.	.	.
COC(=O)c1ccc(COc2ccccc2OC)o1	-6%	1%	20%	.	4%
Cc1cc(N2CCN(C(=O)c3ccco3)CC2)n2ncnc2n1	-7%	-4%	-9%	5%	-12%
COc1ccccc1C(=O)n1nc(-c2ccco2)nc1N	?	-4%	2%	-2%	0%
O=C(O)CC1=C(O)C(=O)N(c2ccccc2)C1c1ccc(Br)cc1 (stereo unspecified)	1%	13%	0%	6%	-2%
Cc1ccc(Oc2nnc(-c3cccs3)c3ccccc23)cc1C	?	18µM*	-1%	5%	?
CC(=C/c1ccccc1)/C=N/NC(=O)c1nnn(-c2nonc2N)c1CN1CCC(C)CC1	18µM*	?	?	3%	-9%
